These results are taken from PubChem BioAssay (Tox21).

Inconclusive results are not listed. Active and inactive are the calls of the source. The call rests on the fitted dose curve; in most records, active means well fitted cell-killing curve with a large enough effect in the repeat runs; inconclusive means weak or mixed curves, or effect the other way; inactive means no such curve, though single readings can be large or run the other way.
On the % scale 0 is the no-effect control and ±100 the full control effect; potency means the concentration at half of the fitted maximal effect.

A short description of the test: Caspase-3/7 induction in CHO-K1 cells by small molecules, qHTS cell viability counter screen (AID 1346979). Further: nearly all actives have a fitted effect of over 35% in size. As to conditions: CellTiter-Fluor fluorescence, 17 h; series mostly up to 92.4 µM; activity change, negative = cytotoxicity: at the top concentration. The procedure, abridged:
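Multiplexed with Caspase-Glo 3/7 in CHO-K1 cells, this counter screen added CellTiter-Fluor after 16hr of compound exposure and recorded fluorescence 1hr later.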
A general note: In qHTS, concentration-response curves come from the screen itself.
For `O=C1Cc2ccccc2C1`, the Potency was 68.6 µM (active).
Still for that read-out and setting: with `CCCCCCCCCCCCCCCCCCNC(=O)OC1CCN(C(=O)OC[C@H](COC(=O)N(Cc2cccc[n+]2CC)C(=O)c2ccccc2OC)OC)CC1` the figure was 29.8 µM (active).
Turning to `CCCOC(=O)c1ccc(O)cc1`, the “activity change, negative = cytotoxicity” value is -1.66% (inactive).
As to `O=C1C=CC(=O)N1c1cccc(N2C(=O)C=CC2=O)c1`, the Potency is 5.45 µM (active).
Turning to `CCCCCCCCCC[N+](C)(CCCCCCCCCC)CCC[Si](OC)(OC)OC`, the Potency is 30.6 µM (active).
Consider `O=C1CCC/C=C\CCCCCCCCCC1`, for which the “activity change, negative = cytotoxicity” value is -6.55% (inactive).
As for `CCOC(=O)[C@H](O)[C@@H](O)C(=O)OCC`, the “activity change, negative = cytotoxicity” value was 8.34% (inactive).
For the molecule `Brc1cc(Br)cc(Br)c1`, the “activity change, negative = cytotoxicity” value is -2.58% (inactive).
Turning to `c1ccc2occc2c1`, the “activity change, negative = cytotoxicity” value was 8.95% (inactive).
With `Cc1ccc(S(=O)(=O)C(I)I)cc1`, the Potency is 15.4 µM (active).
On the same count and under the same terms, with `CCCCCCCCCCCCN1CCCC1=O` the figure was 61.1 µM (active).
Consider `Cc1ccc(Cl)c(N)c1Cl`, for which the “activity change, negative = cytotoxicity” value is 3.55% (inactive).
Take `CCSCC`: the “activity change, negative = cytotoxicity” value was -7.76% (inactive).
With `COc1cc(/C=C/C(=O)CC(=O)/C=C/c2ccc(O)c(OC)c2)ccc1O`, the Potency was 43.5 µM (active).
Take `CCCCCCCC/C=C\CCCCCCCC(=O)N(CCO)CCO`: the Potency is 68.3 µM (active).
As to `CN1CCN(C)CC1`, the “activity change, negative = cytotoxicity” value is 10% (inactive).
For the molecule `Nc1ccc(Oc2cccc(Oc3ccc(N)cc3)c2)cc1`, the “activity change, negative = cytotoxicity” value was -9.98% (inactive).
In the case of `CN1CC[C@H](c2c(O)cc(O)c3c(=O)cc(-c4ccccc4Cl)oc23)[C@H](O)C1`, the Potency was 0.0944 µM (active).
In the case of `O=S(=O)(c1ccc(OCc2ccccc2)cc1)c1ccccc1O`, the Potency was 43.3 µM (active).
On to `O=C(Nc1ccccc1)c1cc(Cl)ccc1O`, for which the Potency is 17.2 µM (active).
For `CS(=O)(=O)c1ccc([C@@H](CC2CCCC2)C(=O)Nc2cnccn2)cc1Cl`, the Potency is 61.1 µM (active).
As to `CCc1c(C)cc(N)c(CC)c1N`, the “activity change, negative = cytotoxicity” value is -4.49% (inactive).
On to `O=C(N[C@H](CO)[C@H](O)c1ccc([N+](=O)[O-])cc1)C(Cl)Cl`, for which the “activity change, negative = cytotoxicity” value is 3.61% (inactive).
As for `CN1CCN(c2ccccc2/C=C2\SCCN(c3ccc(Cl)c(Cl)c3)C2=O)CC1`, the Potency is 61.1 µM (active).
On to `CCCC(=O)c1cc(O)c(O)cc1O`, for which the Potency was 51.4 µM (active).
With `CC/C=C\C/C=C\C/C=C\CCCCCCCC(=O)OC`, the Potency was 61.1 µM (active).
As for `O=c1[nH]cccc1O`, the “activity change, negative = cytotoxicity” value was 0.868% (inactive).
With `COc1cc2ncnc(Nc3cccc(Cl)c3)c2cc1OC`, the activity change, negative = cytotoxicity was -12.4% [at 19 µM] (inactive).
As for `CC1(C)[C@H]2CC[C@]1(C)C(=O)C2`, the Potency is 61.1 µM (active).
Same read-out and setting: the same measure for `CCCCCCCCOC(=O)c1cc(O)c(O)c(O)c1`: 1.09 µM (active).
